# PubChem BioAssay (EPA / NIEHS)
# Active and inactive are the calls of the source. Rule for the calls: active = hit-call score of the fitted dose curve at least 0.9, where 1 is the maximum; inactive = score below 0.9.
# Read-out: Monokine induced gamma interferon (MIG), CXCL9 (gene 4283)
# Test: BSK_SAg_MIG: BioMAP Diversity Plus: SAg Assay for Monokine induced gamma interferon (MIG) Biomarker Activity (AID 2283092)
# Conditions: primary human HUVEC with PBMC; actives raise or lower the signal
# Procedure: BSK_SAg is a cell-based, multiplexed-readout assay that uses umbilical vein endothelium and peripheral blood mononuclear cells, a human vascular primary cell co-culture, with measurements taken at 24 hours after chemical dosing in a 96-well plate.BSK_SAg_MIG is an assay component measured in the BSK_SAg assay. It measures MIG antibody related to regulation of gene expression using ELISA technology.Data from the assay component BSK_SAg_MIG was analyzed into 1 assay endpoint. This assay endpoint, BSK_SAg_MIG, was analyzed with bidirectional fitting relative to DMSO as the negative control and baseline of activity. Using a type of binding reporter, gain or loss-of-signal activity can be used to understand changes in the signaling as they relate to the gene CXCL9. Furthermore, this assay endpoint can be referred to as a primary readout, because this assay has produced multiple assay endpoints where this one serves a signaling function. To generalize the intended target to other relatable targets, this assay endpoint is annotated to the cytokine intended target family, where the subfamily is chemotactic factor.
# The levels of cell surface (or secreted, indicated by the prefix "s") biomarker endpoints were measured by ELISA. Overt cytotoxicity to cells in confluent adherent cultures (all systems other than the BT system) was assessed by measuring total protein levels using sulforhodamine B (SRB) staining in parallel cultures at the time of biomarker measurements, indicated as SRB endpoints. For proliferation assays for adherent cell types, individual cell types are cultured at sub-confluence and relative cell numbers quantified by SRB staining at time points optimized for each system (48 h: 3C and CASM3C systems; 72 h: BT and HDF3CGF systems; 96 h: SAg system). SRB was performed by staining cells with 0.1% SRB after fixation with 10% TCA and reading wells at 560 nm.Viability and proliferation of PBMC (T cells) was quantified by Alamar Blue reduction for the SAg and BT systems. For PBMC viability (referred to as PBMC Cytotoxicity within the assay endpoint names), cells were plated (75,000/well in a 96-well plate) and then chemical samples added for 1 h before addition of activators, SEB and TSST-1 (20 ng/mL final concentration each). Cells were incubated for 90 h. Then, Alamar Blue (20 uL/well) (Invitrogen, Cat DAL1100) was added for 6 h, and the plates were read with a fluorescence microplate reader at 546/580 nm (excitation/emission). For PBMC proliferation, cells were plated and activated as above but incubated for only 16 h prior to addition of Alamar Blue. Plates were read after 6 h.
SMILES,outcome,AC50
O=C(N[C@@H](Cc1ccccc1)[C@@H](O)C(=O)N1C[C@@H](O)[C@@H](O)C1)c1cc2cc(Cl)ccc2[nH]1,inactive,–
CC1(C)CC(N=C=O)CC(C)(CN=C=O)C1 (stereo not given),inactive,–
CCOc1ccc2c(c1)C(C)=CC(C)(C)N2,inactive,–
CC(=O)OCCOCCOCCOC(C)=O,inactive,–
Nc1ccc(S(=O)(=O)c2ccc(N)cc2)cc1,inactive,–
CC(=O)OC/C=C(\C)CCC=C(C)C,inactive,–
CC(CO)OC(C)CO (stereo not given) (tested in a mixture with another compound),inactive,–
Cc1ccc(Cl)cc1,inactive,–
CCCCCCCCCCCC(=O)OC,inactive,–
Cc1ccccc1Cl,inactive,–
COc1cc(S(=O)(=O)O)c(C)cc1N=Nc1c(O)ccc2cc(S(=O)(=O)O)ccc12,inactive,–
Cc1nc(C)nc(N2C[C@@H](C)N(c3ccnc([C@@H](C)O)n3)[C@@H](C)C2)n1,inactive,–
CN[C@H]1CC[C@@H](c2ccc(Cl)c(Cl)c2)c2ccc(S(N)(=O)=O)cc21,–,31.2 µM (active)
NS(=O)(=O)c1cc2c(cc1Cl)NCNS2(=O)=O,inactive,–
CN1CCCC1=O,inactive,–
CCCCC(CC)COC(=O)CC(C(=O)OCC(CC)CCCC)S(=O)(=O)O (stereo not given),–,38 µM (active)
O=c1c(O)c(-c2ccc(O)c(O)c2)oc2cc(O)cc(O)c12,inactive,–
Cc1cc(NC(=O)C(=O)O)cc(C)c1Oc1ccc(O)c2c1CCC2,inactive,–
CCCCCCCCCCCCCCCC,inactive,–
COC(=O)c1ccc(O)cc1,inactive,–

SMILES,outcome,AC50
CNCc1cc(F)ccc1Oc1ccc(Cl)c(Cl)c1,inactive,–
OC[C@@H](O)[C@@H](O)[C@H](O)[C@H](O)CO,inactive,–
Cc1oc(-c2ccccc2)nc1CCOc1cccc2c1ccn2CCC(=O)O,inactive,–
Cc1ccc(N(C)C)cc1,inactive,–
Nc1ccc2c(c1)C(=O)c1ccccc1C2=O,inactive,–
C[Si]1(C)O[Si](C)(C)O[Si](C)(C)O[Si](C)(C)O1,inactive,–
NC(=O)Cn1c(=O)cc(CCN2CCN(c3nccc4sccc34)CC2)c2ccc(F)cc21,inactive,–
CCCCCCCCCCCCCCCCCC(=O)O,inactive,–
COCCOC[C@H](CC1(C(=O)NC2CCC(C(=O)O)CC2)CCCC1)C(=O)Oc1ccc2c(c1)CCC2 (stereo not given in full),inactive,–
CCCCCCCC=O,inactive,–
NCC1(Cc2noc(=O)[nH]2)CCCCC1,inactive,–
O=C(O)Cc1ccccc1Nc1c(Cl)cccc1Cl,inactive,–
O=C(O)CCCCC(=O)O,inactive,–
Cc1nc(-c2ccc3c(c2)CCN(CCC2CCC(NC(=O)/C=C/c4ccc(F)cc4)CC2)CC3)no1 (stereo not given),inactive,–
CC1(C)NC(=O)NC1=O,inactive,–
Oc1ccc2ccccc2c1N=Nc1ccccc1,inactive,–
Cc1c(C(=O)O)c(O)cc2c1C(=O)c1c(O)c([C@@H]3O[C@H](CO)[C@@H](O)[C@H](O)[C@H]3O)c(O)c(O)c1C2=O,inactive,–
Nc1ccccc1N,inactive,–
CN1CCN(Cc2cc(-c3ccc4[nH]c(=O)oc4c3)co2)[C@@H](c2ccc(F)cc2)C1,inactive,–
CC=Cc1ccc(O)c(OC)c1,inactive,–
